Measured values taken from the supplement of paper PMC12645437, “Orthogonal IMiD-Degron Pairs Induce Selective Protein Degradation in Cells” (ACS Chemical Biology, 2025).
The full ranking holds about 8,300 sequences; the median of “log2 fold change of degron read counts, EGFP-low vs EGFP+ sorted cells (limma voom), compound-induced degradation” is about -1.1, and the highest 2% start at about 3.2. For the sample, the highest values were picked, then their nearest neighbours and some sequences at random.

T1: CRBN, Q96SW2
T1 chain: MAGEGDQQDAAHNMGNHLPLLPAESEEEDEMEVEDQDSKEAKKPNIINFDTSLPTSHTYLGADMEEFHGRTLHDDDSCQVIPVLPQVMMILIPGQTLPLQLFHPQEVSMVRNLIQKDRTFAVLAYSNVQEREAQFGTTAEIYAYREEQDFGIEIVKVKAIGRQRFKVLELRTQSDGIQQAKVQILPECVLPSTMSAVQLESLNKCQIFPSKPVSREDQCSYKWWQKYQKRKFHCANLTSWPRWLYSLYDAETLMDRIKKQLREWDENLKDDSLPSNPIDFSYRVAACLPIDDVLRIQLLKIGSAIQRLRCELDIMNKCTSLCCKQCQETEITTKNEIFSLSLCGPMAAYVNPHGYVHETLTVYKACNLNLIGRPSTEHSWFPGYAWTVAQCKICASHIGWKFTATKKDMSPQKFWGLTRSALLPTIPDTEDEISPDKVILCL


Target: T1, CRBN, Q96SW2
Test: log2 fold change of degron read counts, EGFP-low vs EGFP+ sorted cells (limma voom), compound-induced degradation; higher = more compound-induced degradation of the degron-EGFP fusion; degrons are variants of IKZF1/3 zinc finger 2; compound dose not given here
Settings: Jurkat, 18 h
[1] = compound: compound 19 (5-tert-butyl-thalidomide)
[2] = compound: compound 22 (5-morpholino-thalidomide)
[3] = compound: compound 33 (diphenyl IMiD analogue)
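Note: pooled lentiviral library of zinc finger degron-EGFP fusions in mCherry-positive Jurkat cells, FACS-sorted after compound exposure, with degron abundance counted by next-generation sequencing.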

Sequence	log2 fold change of degron read counts [1]	log2 fold change of degron read counts [2]	log2 fold change of degron read counts [3]	log2 fold change of degron read counts (compound: thalidomide)
FICNQCGHQFTQKGNLLRHIKL [46F_47I_49N_50Q_52G_53H_54Q_55F_67L_, Q9UKT9]	-3.84	-3.33	-2.9	-3.11
FNCEICGAFFTQKGNLLRHIKL [46F_47N_49E_50I_52G_53A_54F_55F_67L_, Q9UKT9]	0.798	-1.38	-0.734	-1.26
FACNICGAGFTQKGNLLRHIKL [46F_47A_49N_50I_52G_53A_54G_55F_67L_, Q9UKT9]	1.91	0.962	-0.444	-0.984
FWCEICGRHFTQKGNLLRHIKL [46F_47W_49E_50I_52G_53R_54H_55F_67L_, Q9UKT9]	0.466	0.665	0.0348	-0.898
FNCPICGRMFTQKGNLLRHIKL [46F_47N_49P_50I_52G_53R_54M_55F_67L_, Q9UKT9]	-0.587	-0.626	-0.159	-0.181
FGCNQCGHNFTQKGNLLRHIKL [46F_47G_49N_50Q_52G_53H_54N_55F_67L_, Q9UKT9]	-2.02	-2.05	-2.04	-1.85
LLCPICGFHCTQKGNLLRHIKL [46L_47L_49P_50I_52G_53F_54H_55C_67L_, Q9UKT9]	-0.42	0.0892	1.25	1.51
FICPICGHFFTQKGNLLRHIKL [46F_47I_49P_50I_52G_53H_54F_55F_67L_, Q9UKT9]	-1.6	-2.08	-1.13	-1.31
